Consider 31 compounds from the supplement of paper PMC13380429.

Assay [1] relates to Vero E6 infected with SARS-CoV-2. Briefly: morphology score (similarity to uninfected cells); higher = more like uninfected cells. The note with it: 24 h.
For assay [2] the test system is unchanged. Briefly: SARS-CoV-2 infection rate relative to infected DMSO; higher = more infection, active = 60 or less. To be noted: 24 h.

Structures are written as SMILES.

`CC[C@H]1[C@@H](O)[C@@H]2[C@H](CC[C@]3(C)[C@@H]([C@H](C)CCC(=O)O)CC[C@@H]23)[C@@]2(C)CC[C@@H](O)C[C@@H]12` [obeticholic-acid] (10 µM): the morphology score in assay [1] was determined as 0.174. Moreover, the SARS-CoV-2 infection rate in assay [2] was 101% (inactive).
With `C/C=C/c1cc(OC)c(OC)cc1OC` [alpha-asarone] (10 µM), the morphology score in assay [1] turned out to be 0.0292. In assay [2], the SARS-CoV-2 infection rate was 98.5% (inactive).
The matching figures for `Cc1nnc(C(=O)NC(C)(C)c2nc(C(=O)NCc3ccc(F)cc3)c(O)c(=O)n2C)o1` [raltegravir] (10 µM): 0.324 and 110% (inactive).
For `O=[N+]([O-])c1cn2c(n1)OC[C@@H](OCc1ccc(-c3ccc(OC(F)(F)F)cc3)nc1)C2` (10 µM) the same measures were -0.214 and 110% (inactive).
For `O=c1c(-c2ccc(O)cc2)coc2cc(O)ccc12` [daidzein] (10 µM) the same measures were 0.126 and 95% (inactive).
In assay [1], `Cn1ncc(Cl)c1-c1cc(C(=O)N[C@H](CN)Cc2cccc(F)c2)sc1Cl` (10 µM) showed a morphology score of 0.197. The SARS-CoV-2 infection rate in assay [2] was 107% (inactive).
Regarding `O=C1NC(=S)NC(=O)C1C(=O)Nc1ccccc1` [merbarone] (10 µM), in assay [1], the morphology score was determined as 0.103. The SARS-CoV-2 infection rate in assay [2] is 99% (inactive).
For the compound `CN1CCN(C2=Cc3ccccc3Oc3ccc(Cl)cc32)CC1` (10 µM), in assay [1], the morphology score came to 0.217. In assay [2], the SARS-CoV-2 infection rate was 106% (inactive).
Consider `CC[N+](C)(CC)CCOC(=O)C(O)(c1ccccc1)C1CCCCC1` (configuration not stated) [oxyphenonium] (10 µM), for which, in assay [1], the morphology score turned out to be 0.00163. The SARS-CoV-2 infection rate in assay [2] was 102% (inactive).
Consider `O=C(OCCN1CCOCC1)C1(c2ccccc2)CCCCC1` (10 µM), for which the morphology score in assay [1] is -0.00229. In addition, the SARS-CoV-2 infection rate in assay [2] is 106% (inactive).
`CCOC(=O)c1ncc2[nH]c3ccc(OCc4ccccc4)cc3c2c1COC` (10 µM): the morphology score in assay [1] was -0.0675. Further, the SARS-CoV-2 infection rate in assay [2] is 97.5% (inactive).
In assay [1], `C[C@H]1[C@@H](O)O[C@@H]2O[C@@]3(C)CC[C@H]4[C@H](C)CC[C@@H]1[C@@]24OO3` (10 µM) showed a morphology score of 0.225. Moreover, in assay [2], the SARS-CoV-2 infection rate is 84% (inactive).
On to `CCn1cc(C(=O)O)c(=O)c2cc(F)c(N3CCNCC3)cc21` [norfloxacin] (10 µM), for which the morphology score in assay [1] was 0.204. In assay [2], the SARS-CoV-2 infection rate was 86% (inactive).
For `CC(=O)N[C@H](Cc1ccc2ccccc2c1)C(=O)N[C@H](Cc1ccc(Cl)cc1)C(=O)N[C@H](Cc1cccnc1)C(=O)N[C@@H](CO)C(=O)N[C@@H](Cc1ccc(O)cc1)C(=O)N[C@H](CCCNC(N)=O)C(=O)N[C@@H](CC(C)C)C(=O)N[C@@H](CCCNC(=N)N)C(=O)N1CCC[C@H]1C(=O)N[C@H](C)C(N)=O` [cetrorelix] (10 µM) the same measures were 0.394 and 79.5% (inactive).
For `N#Cc1ccccc1OCC(O)CNCCNC(=O)Nc1ccccc1` (configuration not stated) (10 µM), the morphology score in assay [1] is -0.0291. In assay [2], the SARS-CoV-2 infection rate is 109% (inactive).
For `O=C(Nc1ccc(S(=O)(=O)Nc2ccccc2Cl)c(Cl)c1)c1ccccn1` (10 µM) the same measures were -0.132 and 114% (inactive).
Turning to `Cc1cc(C(=O)Nc2cc(Oc3ccc4nc(NC(=O)C5CC5)cn4n3)ccc2C)n(C)n1` (10 µM), the morphology score in assay [1] was determined as 0.227. For the same compound, the SARS-CoV-2 infection rate in assay [2] was 102% (inactive).
In assay [1], `Nc1nc(=O)n([C@H]2C[C@H](O)[C@@H](CO)O2)cc1F` [fdcyd] (10 µM) displayed a morphology score of -0.201. In addition, the SARS-CoV-2 infection rate in assay [2] is 97.5% (inactive).
The matching figures for `Cc1c(I)c(=O)n(-c2ccccc2)n1C` [iodoantipyrine] (10 µM): 0.0311 and 118% (inactive).
The matching figures for `Clc1ccc2c(NCCNc3ccnc4cc(Cl)ccc34)ccnc2c1` (10 µM): 0.0758 and 108% (inactive).
The matching figures for `NCCCCN` [putrescine] (10 µM): 0.0364 and 94% (inactive).
`CC(=O)NCCc1c(Cc2ccccc2)[nH]c2ccccc12` [luzindole] (10 µM) registered a morphology score in assay [1] of 0.0073. Further, the SARS-CoV-2 infection rate in assay [2] was 99% (inactive).
`CN(CCOc1ccc(C[C@H](Nc2ccccc2C(=O)c2ccccc2)C(=O)O)cc1)c1ccccn1` (10 µM): the morphology score in assay [1] amounted to 0.317. Moreover, the SARS-CoV-2 infection rate in assay [2] is 70% (inactive).
For `CCOc1c(N2CCOCC2)cnn(C)c1=O` [emorfazone] (10 µM) the same measures were 0.185 and 100% (inactive).
In assay [1], `CC(=O)O[C@H]1Cc2ccccc2N(C(N)=O)c2ccccc21` [eslicarbazepine-acetate] (10 µM) showed a morphology score of 0.137. In assay [2], the SARS-CoV-2 infection rate was 106% (inactive).
Compound `c1ccc(CC2=NCCN2)cc1` [tolazoline] (10 µM) had a morphology score in assay [1] of 0.146. The SARS-CoV-2 infection rate in assay [2] is 99.5% (inactive).
For `CCn1cnc(C(=O)NC)c1C(=O)NC` [ethimizol] (10 µM) the same measures were 0.114 and 96.5% (inactive).
For `Cc1ccc(S(=O)(=O)n2c(N)nc3ccccc32)cc1` (10 µM) the same measures were -0.0202 and 108% (inactive).
For `N.N.O=C([O-])C[O-].[Pt+2]` [nedaplatin] (10 µM) the same measures were 0.0896 and 102% (inactive).
In turn, `CCO[C@H]1O[C@@H]2O[C@@]3(C)CC[C@H]4[C@H](C)CC[C@@H]([C@H]1C)[C@@]24OO3` [artemotil] (10 µM) came in with a morphology score in assay [1] of -0.085. Further, the SARS-CoV-2 infection rate in assay [2] is 113% (inactive).
On to `COC(=O)c1c(C)[nH]c(C)c1C(=O)c1ccccc1Cc1ccccc1` (10 µM), for which the morphology score in assay [1] was -0.254. The SARS-CoV-2 infection rate in assay [2] was 118% (inactive).
